Potency and affinity values are given separately. Active and inactive are the calls of the source.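 How the source made its calls: active means compounds lowering HDL dye uptake whose fitted half-effect dose is at most twice the top valid dose; inconclusive means flat curve with moderate signal loss, or poor fit; inactive means the rest.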

The assay has as its target Scavenger receptor class B member 1 (Mus musculus) (UniProt Q61009). Briefly: inhibitors of SR-BI dependent HDL uptake, dose response, ldlA[mSR-BI] CHO cells, fluorescence plate reader, dry powder, set 9 (AID 623880).

Sequence of Scavenger receptor class B member 1 (Mus musculus) (Q61009 whole entry, looked up): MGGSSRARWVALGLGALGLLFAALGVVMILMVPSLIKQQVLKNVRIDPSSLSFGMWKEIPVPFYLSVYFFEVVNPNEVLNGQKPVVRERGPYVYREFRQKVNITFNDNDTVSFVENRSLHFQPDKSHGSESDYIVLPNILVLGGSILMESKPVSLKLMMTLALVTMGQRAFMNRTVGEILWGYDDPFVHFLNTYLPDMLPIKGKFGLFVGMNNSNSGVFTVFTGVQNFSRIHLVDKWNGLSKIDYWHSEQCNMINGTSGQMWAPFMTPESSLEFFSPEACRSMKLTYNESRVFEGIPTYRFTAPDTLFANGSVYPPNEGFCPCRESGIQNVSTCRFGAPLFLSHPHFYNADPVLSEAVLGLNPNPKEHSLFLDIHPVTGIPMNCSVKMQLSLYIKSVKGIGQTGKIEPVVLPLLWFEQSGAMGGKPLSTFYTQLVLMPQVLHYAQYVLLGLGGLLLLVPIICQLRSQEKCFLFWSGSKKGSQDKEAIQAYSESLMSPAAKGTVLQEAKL

For `Cc1ccc(OCc2cc(C(=O)N3CCCC(O)C3)no2)cn1` (stereo unspecified), the compound was called inactive.
